Reference: PMC11062922 (Nature Chemical Biology, 2023)
Like-named read-outs stand apart in the source and are kept apart here.

How the values were obtained:
PKN3 [1] = tested on: PKN3; design: species or system human, MV4-11 + K-562 + COLO205 + SK-N-BE2 + OVCAR-8; conditions: read-out: apparent Kd, n = 1;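 for IC50: NanoBRET target engagement in HEK293T cells transiently expressing full-length PKN3 with C-terminal NanoLuc, displacement of fluorescent tracer K5 (500 nM), BRET read after 2 h equilibration at 37 °C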
SIK2 = tested on: SIK2; design: species or system human, MV4-11 + K-562 + COLO205 + SK-N-BE2 + OVCAR-8; conditions: read-out: apparent Kd, n = 1
PKN3 [2] = conditions: hek293t cells
GAK = tested on: GAK; design: species or system human, MV4-11 + K-562 + COLO205 + SK-N-BE2 + OVCAR-8; conditions: read-out: apparent Kd, n = 1
CSNK2A1;CSNK2A3 = tested on: CSNK2A1;CSNK2A3; design: species or system human, MV4-11 + K-562 + COLO205 + SK-N-BE2 + OVCAR-8; conditions: read-out: apparent Kd, n = 1
CSNK2A2 = tested on: CSNK2A2; design: species or system human, MV4-11 + K-562 + COLO205 + SK-N-BE2 + OVCAR-8; conditions: read-out: apparent Kd, n = 1
AAK1 = tested on: AAK1; design: species or system human, MV4-11 + K-562 + COLO205 + SK-N-BE2 + OVCAR-8; conditions: read-out: apparent Kd; compound concentrations:100 nM and 1000 nM (sheet 'Samples'); n = 1
BMP2K = tested on: BMP2K; design: species or system human, MV4-11 + K-562 + COLO205 + SK-N-BE2 + OVCAR-8; conditions: read-out: apparent Kd; compound concentrations:100 nM and 1000 nM (sheet 'Samples'); n = 1
CLK1 = tested on: CLK1; design: species or system human, MV4-11 + K-562 + COLO205 + SK-N-BE2 + OVCAR-8; conditions: read-out: apparent Kd; compound concentrations:100 nM and 1000 nM (sheet 'Samples'); n = 1
CLK4 = tested on: CLK4; design: species or system human, MV4-11 + K-562 + COLO205 + SK-N-BE2 + OVCAR-8; conditions: read-out: apparent Kd; compound concentrations:100 nM and 1000 nM (sheet 'Samples'); n = 1
FLT4 = tested on: FLT4; design: species or system human, MV4-11 + K-562 + COLO205 + SK-N-BE2 + OVCAR-8; conditions: read-out: apparent Kd; compound concentrations:100 nM and 1000 nM (sheet 'Samples'); n = 1
GSK3A = tested on: GSK3A; design: species or system human, MV4-11 + K-562 + COLO205 + SK-N-BE2 + OVCAR-8; conditions: read-out: apparent Kd, n = 1
GSK3B = tested on: GSK3B; design: species or system human, MV4-11 + K-562 + COLO205 + SK-N-BE2 + OVCAR-8; conditions: read-out: apparent Kd, n = 1
MELK = tested on: MELK; design: species or system human, MV4-11 + K-562 + COLO205 + SK-N-BE2 + OVCAR-8; conditions: read-out: apparent Kd; compound concentrations:100 nM and 1000 nM (sheet 'Samples'); n = 1
NUAK1 = tested on: NUAK1; design: species or system human, MV4-11 + K-562 + COLO205 + SK-N-BE2 + OVCAR-8; conditions: read-out: apparent Kd; compound concentrations:100 nM and 1000 nM (sheet 'Samples'); n = 1
PAK4 = tested on: PAK4; design: species or system human, MV4-11 + K-562 + COLO205 + SK-N-BE2 + OVCAR-8; conditions: read-out: apparent Kd, n = 1
PKN1 = tested on: PKN1; design: species or system human, MV4-11 + K-562 + COLO205 + SK-N-BE2 + OVCAR-8; conditions: read-out: apparent Kd; compound concentrations:100 nM and 1000 nM (sheet 'Samples'); n = 1
PRKAG1 = tested on: PRKAG1; design: species or system human, MV4-11 + K-562 + COLO205 + SK-N-BE2 + OVCAR-8; conditions: read-out: apparent Kd; compound concentrations:100 nM and 1000 nM (sheet 'Samples'); n = 1
Q6ZSR9 = Q6ZSR9 (human, UniProt Q6ZSR9); design: species or system MV4-11 + K-562 + COLO205 + SK-N-BE2 + OVCAR-8; conditions: read-out: apparent Kd; compound concentrations:100 nM and 1000 nM (sheet 'Samples'); n = 1
Sequence of Q6ZSR9 (Q6ZSR9 whole entry, looked up): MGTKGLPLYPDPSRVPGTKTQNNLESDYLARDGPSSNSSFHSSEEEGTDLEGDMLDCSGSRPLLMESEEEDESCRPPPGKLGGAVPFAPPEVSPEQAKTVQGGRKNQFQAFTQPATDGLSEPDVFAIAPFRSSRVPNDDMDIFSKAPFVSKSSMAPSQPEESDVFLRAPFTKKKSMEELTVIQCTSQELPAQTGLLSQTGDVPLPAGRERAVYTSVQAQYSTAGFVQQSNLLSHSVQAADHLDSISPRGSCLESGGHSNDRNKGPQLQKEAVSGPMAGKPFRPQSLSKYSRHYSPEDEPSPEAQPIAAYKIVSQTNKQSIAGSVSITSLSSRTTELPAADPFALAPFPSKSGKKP

RET = tested on: RET; design: species or system human, MV4-11 + K-562 + COLO205 + SK-N-BE2 + OVCAR-8; conditions: read-out: apparent Kd; compound concentrations:100 nM and 1000 nM (sheet 'Samples'); n = 1
[3] = compound concentrations:100 nM and 1000 nM (sheet 'Samples')

Molecule `CCOc1nccc2c1nc(-c1nonc1N)n2CC` [SB-737198] has a potency estimated from few doses (PKN3 [1]; compound concentrations: 100 nM and 1000 nM (sheet 'Samples'), CATDS: 0.243522946677111) of 0.869 µM, a potency estimated from few doses (SIK2; compound concentrations: 100 nM and 1000 nM (sheet 'Samples'), CATDS: 0.197359346007206) of 1.5 µM and an IC50 (PKN3 [2]; read-out: Average, n = 4) greater than 50 µM. It also gave an IC50 (PKN3 [2]; read-out: Rep 1) greater than 50 µM, an IC50 (PKN3 [2]; read-out: Rep 2) greater than 50 µM and an IC50 (PKN3 [2]; read-out: Rep 3) greater than 50 µM. The IC50 (PKN3 [2]; read-out: Rep 4) was greater than 50 µM.

Work on `COc1cccc2c(-c3ccncc3)c(-c3ccc(F)cc3)nn12` [GW468513X] yielded a potency estimated from few doses (GAK; compound concentrations: 100 nM and 1000 nM (sheet 'Samples'), CATDS: 4.7773336245273197E-2) of 0.615 µM, a potency estimated from few doses (PKN3 [1]; compound concentrations: 100 nM and 1000 nM (sheet 'Samples'), CATDS: 5.3563953975551901E-2) of 0.427 µM and an IC50 (PKN3 [2]; read-out: Average, SD, n = 3) of 0.91 µM. The IC50 (PKN3 [2]; read-out: Rep 1) was 2.1 µM, the IC50 (PKN3 [2]; read-out: Rep 2) was 0.552 µM and the IC50 (PKN3 [2]; read-out: Rep 4) was 0.0739 µM.

With `O=C1N=C(Nc2ccccc2)S/C1=C\c1ccc2ncccc2c1` [RO4493940-000] the potency estimated from few doses (CSNK2A1;CSNK2A3; compound concentrations: 100 nM and 1000 nM (sheet 'Samples'), CATDS: 0.36155727747203598) was 0.291 µM and the potency estimated from few doses (CSNK2A2; compound concentrations: 100 nM and 1000 nM (sheet 'Samples'), CATDS: 0.44448936869789302) was 0.203 µM.

Work on `Cl.Cl.NCC(C(=O)Nc1cc(Br)c(-c2ccnc3[nH]ccc23)s1)c1ccccc1.NCC(C(=O)Nc1cc(Br)c(-c2ccnc3[nH]ccc23)s1)c1ccccc1` (stereo not shown) [GSK1269851A] yielded a potency estimated from few doses (AAK1) of 0.0844 µM, a potency estimated from few doses (BMP2K) of 0.126 µM and a potency estimated from few doses (CLK1) of 0.449 µM. It also gave a potency estimated from few doses (CLK4) of 1.07 µM, a potency estimated from few doses (CSNK2A1;CSNK2A3; [3]) of 0.861 µM and a potency estimated from few doses (CSNK2A2; [3]) of 1.13 µM. The potency estimated from few doses (FLT4) was 1.23 µM, the potency estimated from few doses (GAK; [3]) was 0.063 µM and the potency estimated from few doses (GSK3A; [3]) was 0.109 µM. It also gave a potency estimated from few doses (GSK3B; [3]) of 0.417 µM, a potency estimated from few doses (MELK) of 2.32 µM and a potency estimated from few doses (NUAK1) of 1.2 µM. The potency estimated from few doses (PAK4; [3]) was 0.736 µM, the potency estimated from few doses (PKN1) was 1.33 µM and the potency estimated from few doses (PKN3 [1]; [3]) was 0.863 µM. The potency estimated from few doses (PRKAG1) was 0.416 µM, the potency estimated from few doses (Q6ZSR9) was 0.0544 µM and the potency estimated from few doses (RET) was 0.539 µM. The potency estimated from few doses (SIK2; [3]) was 0.751 µM.

`CCn1c(-c2nonc2N)nc2c(C#CC(C)(C)O)nc(OC[C@@H](N)c3ccccc3)cc21` [GSK938890A] showed a potency estimated from few doses (GSK3A; compound concentrations: 100 nM and 1000 nM (sheet 'Samples'), CATDS: 6.6915182583243901E-2) of 0.404 µM, a potency estimated from few doses (GSK3B; compound concentrations: 100 nM and 1000 nM (sheet 'Samples'), CATDS: 6.5310864553074097E-2) of 0.446 µM and a potency estimated from few doses (PAK4; compound concentrations: 100 nM and 1000 nM (sheet 'Samples'), CATDS: 0.107853549418886) of 0.0883 µM. For the same molecule, the potency estimated from few doses (PKN3 [1]; compound concentrations: 100 nM and 1000 nM (sheet 'Samples'), CATDS: 0.20749541918588199) was 0.0236 µM, the IC50 (PKN3 [2]; read-out: Average, SD, n = 4) was 0.0978 µM and the IC50 (PKN3 [2]; read-out: Rep 1) was 0.31 µM. The IC50 (PKN3 [2]; read-out: Rep 2) was 0.0312 µM, the IC50 (PKN3 [2]; read-out: Rep 3) was 0.0281 µM and the IC50 (PKN3 [2]; read-out: Rep 4) was 0.0223 µM.
